Screening results (PubChem)
SENP6 inh: inhibitors of human SENP6 protease; AID 2599; inhibition, % at 10 µM; Recombinant SENP6 catalytic domain, aminoluciferin luminescence; 1.8% of 330,000 active;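 active = inhibition above about 50% at the single tested dose, limit read from the data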
EBI2 antag: EBI2 (human) antagonism | P32249 | EBI2 beta-arrestin recruitment, luminescence, 7a,25-OHC stimulated | inhibition, % at 5 µM | 0.81% of 360,000 active | AID 651636; in the data active = inhibition above about 38%;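 also: enzyme fragment complementation signal reports receptor beta-arrestin coupling in cells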
Target sequence (P32249 whole entry, looked up, the tested form may be a part): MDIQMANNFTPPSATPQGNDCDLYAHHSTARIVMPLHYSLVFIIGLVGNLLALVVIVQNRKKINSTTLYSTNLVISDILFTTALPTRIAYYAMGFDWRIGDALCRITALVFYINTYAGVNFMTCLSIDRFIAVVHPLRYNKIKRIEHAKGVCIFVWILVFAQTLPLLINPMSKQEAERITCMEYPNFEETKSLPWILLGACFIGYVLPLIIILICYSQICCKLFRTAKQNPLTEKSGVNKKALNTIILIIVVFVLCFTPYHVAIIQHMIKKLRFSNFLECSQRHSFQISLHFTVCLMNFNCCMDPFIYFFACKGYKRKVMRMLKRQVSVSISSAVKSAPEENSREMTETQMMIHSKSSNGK
SENP7 block: blocks the human protease SENP7; 1.5% of 330,000 active; Q9BQF6; recombinant SENP7, Z-RLRGG-aminoluciferin luminescence, 40 min; AID 434973; inhibition, % at 5 µM;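 active = inhibition above about 50% at the single test dose, limit read from the data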
SENP8 block-1: inhibitors of human SENP8 protease | Q96LD8 | purified SENP8, Z-RLRGG-aminoluciferin cleavage, luminescence | inhibition, % at 10 µM | 1.2% of 330,000 active; in the data active = inhibition above about 50%
Target sequence (Q96LD8 whole entry, looked up): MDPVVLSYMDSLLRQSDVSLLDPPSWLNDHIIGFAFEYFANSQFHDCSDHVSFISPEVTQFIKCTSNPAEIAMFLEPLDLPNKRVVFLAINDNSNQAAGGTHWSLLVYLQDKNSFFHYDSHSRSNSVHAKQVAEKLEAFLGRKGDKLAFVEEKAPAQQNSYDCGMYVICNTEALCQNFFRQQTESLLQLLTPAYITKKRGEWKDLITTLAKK
SENP8 block-2: blocks human SENP8 cleavage of Nedd8 substrate. Q96LD8. AID 602440. recombinant SENP8, Nedd8 substrate fluorescence. inhibition, % at 20 µM. 0.64% of 360,000 active; in the data active = inhibition mostly above about 40%, no sharp cut-off; inactive = mostly below about 27%
AHR act: activates the human aryl hydrocarbon receptor; AHR-responsive luciferase reporter cells, luminescence; activation, % at 5 µM; 2.5% of 320,000 active; AID 2796; in the data active = activation above about 47%
EBI2 antag conf: confirmation of human EBI2 receptor antagonists. EBI2 beta-arrestin luminescence, 7a,25-OHC antagonism. inhibition, % at 5 µM. shares compounds with EBI2 antag. 29% of 2,400 active;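 active = inhibition of at least 50%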
EBI2 ag: counter-screen for EBI2 antagonists: EBI2 agonist activity | shares compounds with EBI2 antag | EBI2-expressing cells, agonist mode, luminescence, 60 min; 0% vehicle, 100% 7α,25-dihydroxycholesterol control | activation, % at 5 µM | 2,400 tested, under 10 active | AID 652000;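 active = activation of at least 50%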
bGal cs: beta-galactosidase inhibition counter-screen. shares compounds with EBI2 antag. purified beta-galactosidase, luminescent Galacton Star, 15 min. inhibition, % at 5 µM. 1% of 2,400 active;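 active = replicate-average signal at least 3 plate SD below neutral wells, shown as high inhibition, flagging enzyme-inhibiting false positives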;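 also: higher means stronger loss of beta-gal luminescence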
Hits are given with their value; n = inactive; x = no result shown. Shown are actives, neighbours in structure and some others; about 5% of the full set was active somewhere.

SMILES	SENP6 inh	EBI2 antag	SENP7 block	SENP8 block-1	SENP8 block-2	AHR act	EBI2 antag conf	EBI2 ag	bGal cs
COc1ccccc1C1CC(=O)Nc2cc(C)c(C)cc21 (stereo unspecified)	n	n	n	n	n	n	x	x	x
COc1ccc(CCC(=O)N2CCN(S(=O)(=O)c3ccc(C)cc3)CC2)cc1	n	49	n	n	n	n	n	n	n
O=C(Nc1cc(C(F)(F)F)ccc1N1CCOCC1)c1ccc2ccccc2n1	n	44	n	n	n	n	n	n	n
O=C(CSc1nnc(-c2ccncc2)n1Cc1ccccc1)NCCc1ccccc1	n	53	n	n	n	n	n	n	n
CCc1ccc(N2CC(C(=O)Nc3ccc(S(=O)(=O)N4CCOCC4)cc3)CC2=O)cc1 (stereo unspecified)	n	52	n	n	n	n	n	n	n
Cc1cccc(Nc2n[nH]c(=S)s2)c1C	n	n	n	n	n	n	x	x	x
CCOC(=O)c1[nH]c2cc3c(cc2c1NC(=O)CN1CCN(CCO)CC1)OCO3	n	n	n	n	n	n	x	x	x
O=C(c1cc(-c2ccccc2)n[nH]1)N1CCN(S(=O)(=O)c2ccccc2)CC1	n	59	n	n	n	n	n	n	n
O=C(c1ccccc1-c1nc(-c2ccccc2)no1)N1CCCC1	n	n	n	n	n	n	x	x	x
CCOc1cccc2sc(N3CCN(C(=O)c4ccc5ncsc5c4)CC3)nc12	n	45	n	n	n	n	n	n	n
O=C(N[C@@H](Cc1ccccc1)C(=O)NCCc1c[nH]c2ccccc12)c1ccco1	n	57	n	n	n	n	n	n	n
CNC(=S)N1N=C2c3ccccc3CCC2C1c1ccccc1Cl (stereo unspecified)	n	n	n	n	n	n	x	x	x
CCOc1ccc(C(=O)/C=C/c2ccc(SC)cc2)cc1	n	61	n	n	n	n	50	n	n
COc1cccc(OCC(=O)NC2CCS(=O)(=O)C2)c1 (stereo unspecified)	n	n	n	n	n	x	x	x	x
CCc1nnc(SCC(=O)NC2CC2)n1CC	n	n	n	n	n	n	x	x	x
Cc1cccc(NS(=O)(=O)c2ccc3[nH]c(=O)cc(C(=O)OC(C)C(=O)Nc4ccc([N+](=O)[O-])cc4)c3c2)c1 (stereo unspecified)	n	47	n	n	n	n	n	n	n
C/C(=N\Nc1nc(C)cc(C)n1)c1ccc(N2CCOCC2)cc1	n	n	n	n	n	n	x	x	x
COc1ccc(NC(=O)c2cc3ccccc3o2)cn1	n	38	n	n	n	n	n	n	n
CCOC(=O)C1=CCN(S(=O)(=O)c2ccccc2C)C1c1cccc(Br)c1 (stereo unspecified)	x	67	x	x	n	x	n	n	n
CC(C)NCC(O)c1ccc(O)c(O)c1 (stereo unspecified)	n	n	n	n	n	n	x	x	x
COc1ccc(C2c3ccc(O)cc3Oc3ncn4nc(-c5ccccn5)nc4c32)cc1 (stereo unspecified)	n	47	n	n	n	n	n	n	n
O=C(/C=C/c1ccc(F)cc1)NCCC1=CCCCC1	n	55	n	n	n	n	n	n	n
COc1ccc(N2CC(C(=O)Nc3ccc(S(=O)(=O)N4CCCC4)cc3)CC2=O)cc1 (stereo unspecified)	n	50	n	n	n	n	n	n	n
CCOc1ccc(CCNC(=O)CCNS(=O)(=O)c2ccc3c(c2)CCN3C(C)=O)cc1OCC	n	n	n	n	n	n	x	x	x
O=C(NCc1cccs1)c1ccc2sc(COCCO)nc2c1	x	n	x	x	n	x	x	x	x
SMILES	SENP6 inh	EBI2 antag	SENP7 block	SENP8 block-1	SENP8 block-2	AHR act	EBI2 antag conf	EBI2 ag	bGal cs
COc1cc(NC(=O)c2c(F)cccc2F)nc(OC)n1	n	n	n	n	n	n	x	x	x
CN(CC(=O)Nc1ccccc1Cl)C(=O)CSc1nncn1C	n	n	n	n	n	n	x	x	x
Cc1ccc(SCC(=O)N2CCN(c3ccccn3)CC2)cc1	n	73	n	n	n	n	50	n	n
COc1ccc(N2CCN(C(=O)CSc3ccc(C)cc3)CC2)cc1	n	64	n	n	n	n	58	n	n
COc1ccccc1CNC(=O)CCC1N=C2c3ccccc3N=C(SCC(=O)NCC3CCCO3)N2C1=O (stereo unspecified)	n	n	n	n	n	n	x	x	x
COc1ccc(C2=NOC(Cn3nc(C(=O)NCc4ccc(C)cc4)cc3-c3ccccc3)C2)cc1 (stereo unspecified)	n	44	n	n	n	n	n	n	n
O=C(CSc1nc(Nc2ccccc2)nc(N2CCOCC2)n1)Nc1ccc(Br)cc1F	n	46	n	n	n	n	n	n	n
COc1cc(-c2nc3cc(C)ccn3c2NC2CCCCC2)ccc1-c1ccc(C(C)=O)cc1	n	59	n	n	n	n	n	n	n
Clc1ccc(C=NN2CCCCCC2)cc1Cl	x	n	x	x	n	x	x	x	x
O=C(c1ccc(Cl)c(S(=O)(=O)N2CCOCC2)c1)N(c1ccccn1)C1CCCCC1	n	n	n	n	n	n	x	x	x
CCOc1ccc(Cl)cc1C(c1c(C)[nH][nH]c1=O)c1c(C)[nH][nH]c1=O	n	n	n	n	n	x	x	x	x
O=C(Nc1ccc2oc(-c3cccc4ccccc34)nc2c1)c1ncn[nH]1	n	n	n	n	n	n	x	x	x
CC(c1nc2ccccc2c(=O)[nH]1)N1CCN(S(=O)(=O)c2ccc(F)c(Cl)c2)CC1 (stereo unspecified)	x	59	x	x	n	x	n	n	n
Cc1ccc(CNC(=O)c2ccc(S(=O)(=O)N3CCCCCC3)cc2)cc1	x	72	x	x	n	x	n	n	n
FCCCOc1ccc(/C=N/OCc2c(Cl)cccc2Cl)cc1	n	n	n	n	n	n	x	x	x
CC(C)c1ccc(CN2CCN(C(=O)CSc3nnnn3C3CC3)CC2)cc1	n	n	n	n	n	n	x	x	x
O=[N+]([O-])C1=CC=C2C(=NC3(CCCCC3)N2O)C1=NC1CCCCC1	n	48	n	n	n	n	n	n	n
O=c1c2ccccc2nc2c3ccccc3c(NCc3cccnc3)nn12	n	n	n	n	n	n	x	x	x
CCNc1nc(NC(C)C)nc(N(C#N)C(C)C(=O)N(CC)CC)n1 (stereo unspecified)	n	n	n	n	n	n	x	x	x
COC(=O)[C@@H](NC(=O)NC1CCCCC1C)C(C)C (stereo partly specified)	n	n	n	n	n	n	x	x	x
COc1ccccc1N1CCN(S(=O)(=O)c2ccc3nc(-c4ccccc4)[nH]c3c2)CC1	n	53	n	n	n	n	n	n	n
O=C(/C=C/c1cccnc1)/C=C/c1cccnc1	x	n	x	x	n	x	x	x	x
